# This is part of a sample that, as a whole, favours compounds with a hit. Of some 79,000 tested, about 15% had one in any assay. A number with no mark means an inactive call. The source made the active and inactive calls. Cut-off read from the data, not from the text of the source: active = growth inhibition above about 70%; inactive = the rest.
# Tests used:
# [1] = NCI Yeast Anticancer Drug Screen. Data for the rad52 strain (AID 147);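 note: 0% = growth of vehicle-treated control cultures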; settings: S. cerevisiae rad52 mutant growth inhibition, hits give high values
# Method in brief: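 Read-out: growth inhibition versus vehicle-treated controls. Cells were a DNA repair-deficient yeast strain treated with compounds.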
# [2] = NCI Yeast Anticancer Drug Screen. Data for the wt1 strain (AID 149);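 note: 0% = growth of vehicle-treated wt1 cultures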; settings: S. cerevisiae wt1 strain (SPY 50644) growth inhibition, hits give high values
# Method in brief: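 Yeast wt1 strain exposed to compounds; growth inhibition measured relative to vehicle-treated controls.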
# [3] = NCI Yeast Anticancer Drug Screen. Data for the rad50EPP+ strain (AID 151);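 note: 0% = growth of vehicle-treated control cultures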; settings: S. cerevisiae rad50 mutant strain, hits give high values
# Method in brief: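 Growth inhibition read against vehicle controls in rad50EPP+ yeast, a strain altered in DNA damage repair, after compound exposure.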
# [4] = NCI Yeast Anticancer Drug Screen. Data for the mgt1 strain (AID 153); settings: S. cerevisiae mgt1 mutant growth inhibition, hits give high values
# Method in brief: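 mgt1 yeast grown with test compound; read-out is growth inhibition versus vehicle-treated cultures.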
# [5] = NCI Yeast Anticancer Drug Screen. Data for the rad50 strain (AID 155);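 note: 0% = growth of vehicle-only cultures of the same strain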; settings: S. cerevisiae rad50 strain growth inhibition, hits give high values
# Method in brief: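 Yeast carrying a defined DNA repair defect were exposed to test compounds, and growth was compared with vehicle-treated controls to give percent inhibition.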
# [6] = NCI Yeast Anticancer Drug Screen. Data for the mec2-1 strain (AID 157); settings: S. cerevisiae mec2-1 strain, hits give high values
# Method in brief: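 Yeast mec2-1 mutant treated with compound. Readout: growth inhibition vs vehicle controls.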
# [7] = NCI Yeast Anticancer Drug Screen. Data for the rad14 strain (AID 159);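 note: 0% = growth of vehicle-treated control cultures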; settings: S. cerevisiae rad14 strain growth inhibition, hits give high values
# Method in brief: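 Yeast cells carrying a defined DNA-repair defect were exposed to compounds, and growth inhibition was calculated relative to vehicle-treated control cultures.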
# [8] = NCI Yeast Anticancer Drug Screen. Data for the sgs1 mgt1 strain (AID 161);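 note: 0% = growth of cultures given vehicle only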; settings: S. cerevisiae sgs1 mgt1 strain, hits give high values
# Method in brief: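 Inhibition of yeast growth, normalised to vehicle-treated controls, is reported for a strain bearing genetic alterations in DNA damage repair.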
# [9] = NCI Yeast Anticancer Drug Screen. Data for the CLN2oe strain (AID 163);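 note: 0% = growth of vehicle-only control cultures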; settings: S. cerevisiae CLN2oe strain, hits give high values
# Method in brief: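 Read-out: yeast growth inhibition, expressed relative to vehicle-only controls. The strain bears an engineered cell-cycle alteration.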
# [10] = NCI Yeast Anticancer Drug Screen. Data for the cln2 rad14 strain (AID 165);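 note: 0% = growth equal to vehicle treated cultures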; settings: S. cerevisiae cln2 rad14 strain, hits give high values
# Method in brief: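 cln2 rad14 yeast strain; compound exposure; growth inhibition read vs vehicle controls.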
# [11] = NCI Yeast Anticancer Drug Screen. Data for the bub3 strain (AID 167); settings: S. cerevisiae bub3 mutant strain, hits give high values
# Method in brief: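 Compounds were applied to a genetically altered yeast strain carrying a cell-cycle control defect. Growth inhibition was scored against vehicle-treated controls.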
# [12] = NCI Yeast Anticancer Drug Screen. Data for the wt2 strain (AID 169);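 note: 0% = growth of vehicle-treated yeast cultures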; settings: S. cerevisiae wt2 strain growth inhibition, hits give high values
# Method in brief: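 Read-out: growth inhibition versus vehicle-treated control cultures after compound exposure of the yeast strain.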
# [13] = NCI Yeast Anticancer Drug Screen. Data for the mlh1 strain (AID 171);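 note: 0% = growth of vehicle-treated control cultures of the same strain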; settings: S. cerevisiae mlh1 strain growth inhibition, hits give high values
# Method in brief: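 Read-out: growth inhibition versus vehicle controls. Strain: engineered yeast with a defined DNA repair or cell cycle defect, compound-treated.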
# [14] = NCI Yeast Anticancer Drug Screen. Data for the sgs1 strain (AID 173);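 note: 0% = growth of vehicle-only control cultures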; settings: S. cerevisiae sgs1 mutant, hits give high values
# Method in brief: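 Read-out: yeast growth inhibition relative to vehicle controls, following compound exposure of a strain with a defined DNA repair/cell cycle alteration.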
# [15] = NCI Yeast Anticancer Drug Screen. Data for the mlh1 rad18 strain (AID 175); settings: S. cerevisiae mlh1 rad18 strain growth inhibition, hits give high values
# Method in brief: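 Yeast w/ defined DNA-repair lesions; compound exposure; growth vs vehicle controls → % inhibition.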
# [16] = NCI Yeast Anticancer Drug Screen. Data for the rad18 strain (AID 177); settings: S. cerevisiae rad18 mutant growth inhibition, hits give high values
# Method in brief: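 Readout: growth inhibition vs vehicle controls. Cells: genetically altered yeast strain, DNA repair defect.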
# [17] = at 5.0 µM (retest, dose inferred, filed as 0.5)
# [18] = at 50.0 µM (retest, dose inferred, filed as 5.0)
smiles,measurement,setting,value
C=C(C(=O)OC)N1C(=O)CC(C)C1=O (stereo not drawn),growth inhibition,[1]; at 1.2 µM,0%
same,growth inhibition,[1]; at 3.7 µM,10%
same,growth inhibition,[1]; at 11.0 µM,14%
same,growth inhibition,[1]; at 33.0 µM,24%
same,growth inhibition,[1]; at 100.0 µM,56%
same,growth inhibition,[2]; at 1.2 µM,7%
same,growth inhibition,[2]; at 3.7 µM,15%
same,growth inhibition,[2]; at 11.0 µM,12%
same,growth inhibition,[2]; at 33.0 µM,19%
same,growth inhibition,[2]; at 100.0 µM,67%
same,growth inhibition,[3]; at 1.2 µM,-1%
same,growth inhibition,[3]; at 3.7 µM,4%
same,growth inhibition,[3]; at 11.0 µM,6%
same,growth inhibition,[3]; at 33.0 µM,8%
same,growth inhibition,[3]; at 100.0 µM,-10%
same,growth inhibition,[4]; at 1.2 µM,16%
same,growth inhibition,[4]; at 3.7 µM,6%
same,growth inhibition,[4]; at 11.0 µM,9%
same,growth inhibition,[4]; at 33.0 µM,27%
same,growth inhibition,[4]; at 100.0 µM,71% (active)
same,growth inhibition,[5]; at 1.2 µM,8%
same,growth inhibition,[5]; at 3.7 µM,8%
same,growth inhibition,[5]; [17],14%
same,growth inhibition,[5]; at 11.0 µM,13%
same,growth inhibition,[5]; at 33.0 µM,14%
same,growth inhibition,[5]; [18],66%
same,growth inhibition,[5]; at 50.0 µM,75.5% (active)
same,growth inhibition,[5]; at 100.0 µM,67%
same,growth inhibition,[6]; at 1.2 µM,0%
same,growth inhibition,[6]; at 3.7 µM,12%
same,growth inhibition,[6]; [17],27%
same,growth inhibition,[6]; at 11.0 µM,23%
same,growth inhibition,[6]; at 33.0 µM,48%
same,growth inhibition,[6]; [18],85% (active)
same,growth inhibition,[6]; at 50.0 µM,80.2% (active)
same,growth inhibition,[6]; at 100.0 µM,81% (active)
same,growth inhibition,[7]; at 1.2 µM,-11%
same,growth inhibition,[7]; at 3.7 µM,-2%
same,growth inhibition,[7]; at 11.0 µM,8%
same,growth inhibition,[7]; at 33.0 µM,11%
same,growth inhibition,[7]; at 100.0 µM,68%
same,growth inhibition,[8]; [17],32%
same,growth inhibition,[8]; [18],81% (active)
same,growth inhibition,[8]; at 50.0 µM,77.3% (active)
same,growth inhibition,[9]; at 1.2 µM,-3%
same,growth inhibition,[9]; at 3.7 µM,11%
same,growth inhibition,[9]; at 11.0 µM,10%
same,growth inhibition,[9]; at 33.0 µM,14%
same,growth inhibition,[9]; at 100.0 µM,38%
same,growth inhibition,[10]; [17],6%
same,growth inhibition,[10]; [18],30%
same,growth inhibition,[10]; at 50.0 µM,47.4%
same,growth inhibition,[11]; at 1.2 µM,10%
same,growth inhibition,[11]; at 3.7 µM,1%
same,growth inhibition,[11]; [17],21%
same,growth inhibition,[11]; at 11.0 µM,9%
same,growth inhibition,[11]; at 33.0 µM,25%
same,growth inhibition,[11]; [18],88% (active)
same,growth inhibition,[11]; at 50.0 µM,85.5% (active)
same,growth inhibition,[11]; at 100.0 µM,80% (active)
same,growth inhibition,[12]; at 1.2 µM,-41%
same,growth inhibition,[12]; at 3.7 µM,-26%
same,growth inhibition,[12]; at 11.0 µM,-17%
same,growth inhibition,[12]; at 33.0 µM,50%
same,growth inhibition,[12]; at 100.0 µM,87% (active)
same,growth inhibition,[13]; at 1.2 µM,2%
same,growth inhibition,[13]; at 3.7 µM,4%
same,growth inhibition,[13]; at 11.0 µM,6%
same,growth inhibition,[13]; at 33.0 µM,42%
same,growth inhibition,[13]; at 100.0 µM,80% (active)
same,growth inhibition,[14]; at 1.2 µM,0%
same,growth inhibition,[14]; at 3.7 µM,12%
same,growth inhibition,[14]; at 11.0 µM,21%
same,growth inhibition,[14]; at 33.0 µM,40%
same,growth inhibition,[14]; at 100.0 µM,67%
same,growth inhibition,[15]; [17],57%
same,growth inhibition,[15]; [18],96% (active)
same,growth inhibition,[15]; at 50.0 µM,67.5%
same,growth inhibition,[16]; at 1.2 µM,-5%
same,growth inhibition,[16]; at 3.7 µM,7%
same,growth inhibition,[16]; at 11.0 µM,17%
same,growth inhibition,[16]; at 33.0 µM,32%
same,growth inhibition,[16]; at 100.0 µM,75% (active)
